ChEMBL document CHEMBL3988442, “University of Dundee, Small-Polar-MMV Screening Library” (2021)

Experiments:
[1] = biological target: T1, Aspartate--tRNA(Asp/Asn) ligase (Mycobacterium tuberculosis (strain ATCC 25618 / H37Rv)) (UniProt P9WFW3); assay: Assay for Asp RNA synthetase-1 from Mycobacterium tuberculosis; type: functional; design: scale not given: direction of the effect not stated beside the values; conditions: 30 µM; further: in the data most compounds retested in dose-response had high values
T1 sequence (whole entry): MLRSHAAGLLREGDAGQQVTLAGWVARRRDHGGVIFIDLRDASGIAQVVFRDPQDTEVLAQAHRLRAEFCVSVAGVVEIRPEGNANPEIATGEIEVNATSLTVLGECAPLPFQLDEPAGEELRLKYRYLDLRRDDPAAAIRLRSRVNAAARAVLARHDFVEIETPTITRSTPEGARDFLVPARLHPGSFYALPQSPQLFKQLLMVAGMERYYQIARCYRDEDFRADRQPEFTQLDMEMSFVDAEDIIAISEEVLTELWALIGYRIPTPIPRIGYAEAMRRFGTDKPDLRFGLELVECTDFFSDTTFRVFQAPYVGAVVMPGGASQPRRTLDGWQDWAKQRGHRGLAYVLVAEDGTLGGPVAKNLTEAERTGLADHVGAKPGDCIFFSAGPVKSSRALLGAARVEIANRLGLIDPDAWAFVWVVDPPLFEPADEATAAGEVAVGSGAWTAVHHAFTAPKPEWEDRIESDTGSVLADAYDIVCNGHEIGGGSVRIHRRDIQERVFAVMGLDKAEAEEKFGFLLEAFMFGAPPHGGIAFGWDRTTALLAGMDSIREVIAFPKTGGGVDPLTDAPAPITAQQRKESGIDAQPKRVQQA

[2] = biological target: Shiga toxin 2 (Escherichia coli O157:H7) (UniProt P09385+P09386); assay: E. coli 0.157:H7 Shiga Toxin SOP - stx2 screening assay; type: functional; design: scale not given: direction of the effect not stated beside the values; conditions: 30 µM

Row | Compound | Percent Effect [1] | Percent Effect [2]
1 | CNc1nc2c(s1)C(c1c(Cl)cccc1Cl)CC(=O)N2 (stereo not given) | 50.9% | 5.63%
2 | CCCS(=O)(=O)N1CCO[C@H]2[C@H](OCc3ccccn3)CC[C@@H]21 | 3.5% | -8.66%
3 | COCc1nn(C(C)C)c2c1CCN(Cc1cccs1)C2 | -2.9% | 18.3%
4 | CC(C)c1ncncc1C(=O)N1CCCN(Cc2cccs2)CC1 | -3.79% | 6.52%
5 | CC(C)COC(C)C(=O)NCc1ccc(OC(C)C)nc1 (stereo not given) | 1.79% | 9.54%
6 | Cc1ccoc1C(=O)N1CC[C@H]2O[C@@H](C)C[C@H]2C1 | -2.48% | -17.1%
7 | CC(=O)N1CCC2(CCCN(C(=O)c3ccccc3)C2)C1 (stereo not given) | -1.28% | -1.81%
8 | Cc1nnc2n1CCN(Cc1csc(-c3ccc(F)cc3)n1)C2 | 2.74% | 3.01%
9 | CCC(=O)N1CCc2nc3cc(OC)c(OC)cc3c(=O)n2CC1 | -5.4% | -7.9%
10 | Cc1nc(O)cc(C2CCN(Cc3cccc(F)c3F)C2)n1 (stereo not given) | -1.21% | -17.9%
11 | Cc1ncoc1C(=O)N1CCn2c(COCC3CC3)cnc2C1C (stereo not given) | 7.95% | -10.6%
12 | O=C(Nc1ccc(F)cc1)N1C[C@H]2C[C@H](C(=O)N3CCOCC3)[C@@H](C1)O2 | 0.452% | -11.7%
13 | NC(=O)c1ccc2c(c1)nc1n2CCN(Cc2ccccc2)C1 | 3.29% | -9.11%
14 | COc1ncccc1C(=O)N1CCn2c(COCC3CC3)cnc2C1C (stereo not given) | -2.76% | 6.35%
15 | CS(=O)(=O)N1CCC[C@]2(C[C@@H](Oc3ncccc3F)CO2)C1 | 7.67% | -11.6%
16 | O=C1CC(c2cccc(O)c2)c2c(c(C(=O)O)cn2-c2ccccc2)N1 (stereo not given) | 22.9% | -12.9%
17 | Cc1nc(C2CCCN(C(=O)c3cc(Cl)c[nH]3)C2)no1 (stereo not given) | -3.91% | 0.906%
18 | CS(=O)(=O)c1ccc(CNC(=O)N2CCC(C(N)=O)C2)cc1 (stereo not given) | -1.49% | -11.7%
19 | CSCC(C)(O)CNC(=O)c1cc(Br)ccc1Cl (stereo not given) | -0.23% | -13.2%
20 | CN(CCCc1cnn(C)c1)C(=O)C1COc2ccccc2C1 (stereo not given) | 11.4% | -16.4%
21 | O=C(NCc1cccc2cccnc12)N1CCC(n2cncn2)CC1 | -6.04% | 8.18%
22 | CC(C)Sc1nnc(CCNC(=O)OC(C)(C)C)o1 | -0.987% | -76.8%
23 | CCN1CCN(C(=O)c2cc(C(=O)OC)nn2-c2ccccc2)CC1 | 2.94% | 26.1%
24 | CN1CCCC2(CCN(C(=O)CCn3cncn3)C2)C1=O (stereo not given) | -4.51% | 27.3%
25 | Cn1cc(N2CCC3(CCN(Cc4nccs4)C3)C2=O)cn1 (stereo not given) | -0.749% | -2.2%

Row | Compound | Percent Effect [1] | Percent Effect [2]
26 | N#Cc1ccccc1OCCN1CCn2c(nnc2C2CC2)C1 | -1.13% | -21.3%
27 | CCn1nnc2c1C(COC)CN(Cc1ccsc1)C2 (stereo not given) | -1.23% | -3.86%
28 | Cc1ncccc1NC(=O)[C@H]1C[C@@H]2CCN(Cc3nccs3)C[C@@H]2O1 | -3.35% | 0.675%
29 | CCc1cc(O)nc(C2CCCN2C(=O)c2cccnc2)n1 (stereo not given) | 2.54% | 2.33%
30 | Cc1cccc(-c2noc(CN3CC(n4cc(C)cn4)C3)n2)c1 | -0.577% | -2.34%
31 | O=C(COc1cccc2c1CCC2=O)NCCOc1ccccc1 | 12.7% | -35%
32 | CN1C(=O)C(c2cccnc2)CC12CCN(C(=O)c1cccn1C)CC2 (stereo not given) | 0.99% | -12.3%
33 | Nc1cc(CCC2CN(Cc3ccc(C(=O)O)cc3)CCO2)ccn1 (stereo not given) | 2.72% | 55.2%
34 | CN(CCCc1cnn(C)c1)C(=O)C1CCOC1 (stereo not given) | 5.2% | -36.5%
35 | Cn1c(Cn2ccnc2)nnc1C1CCN(C(=O)C2(C)CC2)CC1 | -0.661% | -12.1%
36 | Cc1cc(CN2CCOC(CN(C)C)C2)no1 (stereo not given) | 1.81% | 26.2%
37 | CCN(Cc1nc2c(cnn2C)c(=O)[nH]1)Cc1cccs1 | -1.27% | 5.32%
38 | CC(C)n1ccnc1C1CCN(C(=O)c2ccccc2)CC1 | -4.71% | 12.4%
39 | CCN(Cc1nc2c(cnn2C)c(=O)[nH]1)c1ccc(OC)c(OC)c1 | 2.9% | -61.1%
40 | O=C(Nc1cccc(Cl)c1)c1nn(C2CCS(=O)(=O)C2)c2c1CCCC2 (stereo not given) | 6.98% | 5.07%
41 | CCn1ccc(C(=O)NCCCN2CCOCC2)n1 | 8.41% | -55.1%
42 | CC(C)CCN1Cc2c(C(=O)O)ncn2-c2ccccc2S1(=O)=O | -0.474% | -10.7%
43 | CCC1=N[C@@]2(CC[C@@H]3CN(S(=O)(=O)CC(C)C)C[C@@H]32)C(=O)N1C | 0.189% | -1.16%
44 | CS(=O)(=O)N1CC[C@]2(C[C@@H](OCC3CCC3)CO2)C1 | -2.3% | 6.17%
45 | CCOc1ncccc1NC(=O)N1CCCCCC1 | 7.43% | -2.38%
46 | Cc1cn[nH]c1C1CCCCN1C(=O)CCN1CCCCCC1 (stereo not given) | 8.57% | 28.2%
47 | CCCc1nc(CN2CCOC(CNc3cccnn3)C2)cs1 (stereo not given) | 3.73% | 27.3%
48 | Cc1nonc1C(=O)N1CCCC(c2ncncc2-c2ccncc2)C1 (stereo not given) | 2.57% | 10.2%
49 | Cc1cnn(C2CCCN(C(=O)c3sccc3-n3cnnn3)C2)c1 (stereo not given) | -2.01% | -40.9%
50 | CCNc1cc2c(nn1)CCN(C(=O)Cc1c(C)noc1C)C2 | 0.225% | 16%
